Binding signal data for one sequence are collected here from PMC7862700, “An all-to-all approach to the identification of sequence-specific readers for epigenetic DNA modifications on cytosine”.

Experiment in all cases: DAPPL (digital affinity profiling via proximity ligation, sequencing); 10 mM Tris-HCl pH 7.5, 50 mM NaCl, 1 mM DTT, 4% glycerol, room temperature, 30 min; GST-TFs on glutathione beads, 16-mer random dsDNA library, 0.1% formaldehyde crosslink after washing; high values mean tight binding
Holding throughout (conditions): protein: recombinant; tags: N-terminal GST; dsDNA, one strand shown

One experiment concerns the target T1, ELK1 (Homo sapiens, UniProt P19419 1-428).
T1 sequence: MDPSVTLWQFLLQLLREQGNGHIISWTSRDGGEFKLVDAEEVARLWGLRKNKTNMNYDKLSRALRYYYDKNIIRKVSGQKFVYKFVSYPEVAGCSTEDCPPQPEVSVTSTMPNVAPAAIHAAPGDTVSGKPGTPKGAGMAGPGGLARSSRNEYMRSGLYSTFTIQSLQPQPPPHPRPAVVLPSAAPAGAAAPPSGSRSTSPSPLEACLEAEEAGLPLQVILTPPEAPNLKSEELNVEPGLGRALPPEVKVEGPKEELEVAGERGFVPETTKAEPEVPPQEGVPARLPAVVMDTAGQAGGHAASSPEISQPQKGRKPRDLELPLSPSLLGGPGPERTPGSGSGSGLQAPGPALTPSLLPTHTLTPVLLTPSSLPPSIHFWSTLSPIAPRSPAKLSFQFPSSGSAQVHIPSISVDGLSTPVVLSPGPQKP
In a few lines: (§1)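 The binding signal reported is, for every hexamer, its read frequency for a factor over its read frequency for the tag-only sample. Reads came from pools of yeast-expressed, GST-fused human transcription factors on glutathione beads, barcoded with DNA and mixed with that sample, which were incubated with 200 nmole of a random double-stranded 16-mer DNA library in Tris/NaCl/DTT/glycerol buffer at room temperature for 30 min. After washing, the pools were crosslinked with 0.1% formaldehyde, proximity-ligated with BsaI/T4 ligase for 1 h at 37 °C, PCR-amplified and sequenced on an Illumina NextSeq500.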

A further experiment concerns the target T2, GABPA (Homo sapiens, UniProt Q06546 1-454).
T2 sequence: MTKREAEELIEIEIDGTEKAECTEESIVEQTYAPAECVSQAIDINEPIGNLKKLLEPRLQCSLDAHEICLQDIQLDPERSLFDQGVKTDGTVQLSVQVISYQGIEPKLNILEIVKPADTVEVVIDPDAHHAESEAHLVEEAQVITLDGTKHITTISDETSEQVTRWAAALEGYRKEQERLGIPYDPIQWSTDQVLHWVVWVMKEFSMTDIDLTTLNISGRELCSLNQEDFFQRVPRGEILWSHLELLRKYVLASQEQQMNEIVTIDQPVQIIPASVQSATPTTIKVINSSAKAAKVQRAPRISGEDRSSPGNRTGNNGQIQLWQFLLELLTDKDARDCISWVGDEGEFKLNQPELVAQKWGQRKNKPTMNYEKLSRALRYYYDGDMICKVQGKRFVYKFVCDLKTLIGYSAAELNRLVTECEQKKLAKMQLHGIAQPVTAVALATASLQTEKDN
In a few lines:
as §1

For a further experiment, the target named is T3, ERG (Homo sapiens, UniProt P11308 1-479).
T3 sequence: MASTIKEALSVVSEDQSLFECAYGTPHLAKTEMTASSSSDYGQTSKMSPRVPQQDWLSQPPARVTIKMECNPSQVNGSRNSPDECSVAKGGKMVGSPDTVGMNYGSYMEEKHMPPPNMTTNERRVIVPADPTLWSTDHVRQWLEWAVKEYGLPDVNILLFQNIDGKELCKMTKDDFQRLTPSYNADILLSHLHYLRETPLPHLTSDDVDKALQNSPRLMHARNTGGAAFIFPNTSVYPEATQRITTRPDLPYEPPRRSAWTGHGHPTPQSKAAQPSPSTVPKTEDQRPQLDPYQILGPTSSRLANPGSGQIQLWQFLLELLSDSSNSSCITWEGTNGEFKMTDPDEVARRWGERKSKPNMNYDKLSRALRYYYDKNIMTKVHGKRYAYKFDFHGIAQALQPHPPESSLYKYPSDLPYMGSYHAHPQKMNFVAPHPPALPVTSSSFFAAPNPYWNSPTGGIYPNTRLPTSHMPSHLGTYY
In a few lines: as §1

A further experiment concerns the target ELF1 (Homo sapiens, UniProt P32519 1-619). In a few lines: as §1
Another experiment concerns the target T4, EHF (Homo sapiens, UniProt Q9NZC4 1-300).
T4 sequence: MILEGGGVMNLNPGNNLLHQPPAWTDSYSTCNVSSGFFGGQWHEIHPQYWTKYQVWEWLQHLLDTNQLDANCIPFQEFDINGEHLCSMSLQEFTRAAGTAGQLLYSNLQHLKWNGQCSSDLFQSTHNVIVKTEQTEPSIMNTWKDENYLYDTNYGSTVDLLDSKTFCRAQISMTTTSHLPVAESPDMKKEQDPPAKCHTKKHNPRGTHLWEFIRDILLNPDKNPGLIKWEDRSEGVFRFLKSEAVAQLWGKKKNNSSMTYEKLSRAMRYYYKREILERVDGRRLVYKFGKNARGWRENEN
In a few lines:
as §1

The target of the next experiment is SPIB (Homo sapiens, UniProt Q01892 1-262). In a few lines:
as §1

For a further experiment, the target named is T5, FEV (Homo sapiens, UniProt Q99581 1-238).
T5 sequence: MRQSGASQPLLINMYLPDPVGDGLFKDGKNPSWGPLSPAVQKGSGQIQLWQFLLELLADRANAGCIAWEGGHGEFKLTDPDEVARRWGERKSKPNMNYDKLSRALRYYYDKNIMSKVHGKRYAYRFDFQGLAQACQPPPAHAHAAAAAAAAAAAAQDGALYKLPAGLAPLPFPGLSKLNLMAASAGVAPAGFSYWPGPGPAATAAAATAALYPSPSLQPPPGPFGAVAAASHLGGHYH
In a few lines: as §1

A further experiment concerns the target ETV5 (Homo sapiens, UniProt P41161 1-510). In a few lines:
as §1

A further experiment deals with ELF4 (Homo sapiens, UniProt Q99607 1-663). In a few lines:
as §1

The next experiment deals with T6, ELK4 (Homo sapiens, UniProt P28324-2 1-405).
T6 sequence: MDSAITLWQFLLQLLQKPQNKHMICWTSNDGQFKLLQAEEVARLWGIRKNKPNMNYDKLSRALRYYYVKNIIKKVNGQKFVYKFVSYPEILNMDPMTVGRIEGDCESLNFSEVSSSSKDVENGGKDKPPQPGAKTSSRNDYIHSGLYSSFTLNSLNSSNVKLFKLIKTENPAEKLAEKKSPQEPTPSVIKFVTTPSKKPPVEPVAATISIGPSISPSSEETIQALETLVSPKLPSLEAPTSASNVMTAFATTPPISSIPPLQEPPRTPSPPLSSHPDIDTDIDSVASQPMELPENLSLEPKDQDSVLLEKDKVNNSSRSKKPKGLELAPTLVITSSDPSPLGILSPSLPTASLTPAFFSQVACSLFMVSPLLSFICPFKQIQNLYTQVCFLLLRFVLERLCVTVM
In a few lines: as §1

The target in a further experiment is T7, ETV2 (Homo sapiens, UniProt O00321 1-342).
T7 sequence: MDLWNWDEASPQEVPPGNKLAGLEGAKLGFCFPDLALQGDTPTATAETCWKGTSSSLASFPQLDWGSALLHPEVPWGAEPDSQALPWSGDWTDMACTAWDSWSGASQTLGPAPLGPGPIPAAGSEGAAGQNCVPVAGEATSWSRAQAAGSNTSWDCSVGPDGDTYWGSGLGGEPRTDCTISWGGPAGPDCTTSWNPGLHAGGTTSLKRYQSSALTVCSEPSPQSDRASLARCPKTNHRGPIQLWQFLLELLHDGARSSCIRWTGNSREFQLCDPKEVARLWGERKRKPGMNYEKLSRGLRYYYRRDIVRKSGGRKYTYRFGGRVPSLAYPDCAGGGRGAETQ
In a few lines:
as §1

In another experiment the target is T8, ELF3 (Homo sapiens, UniProt P78545 1-371).
T8 sequence: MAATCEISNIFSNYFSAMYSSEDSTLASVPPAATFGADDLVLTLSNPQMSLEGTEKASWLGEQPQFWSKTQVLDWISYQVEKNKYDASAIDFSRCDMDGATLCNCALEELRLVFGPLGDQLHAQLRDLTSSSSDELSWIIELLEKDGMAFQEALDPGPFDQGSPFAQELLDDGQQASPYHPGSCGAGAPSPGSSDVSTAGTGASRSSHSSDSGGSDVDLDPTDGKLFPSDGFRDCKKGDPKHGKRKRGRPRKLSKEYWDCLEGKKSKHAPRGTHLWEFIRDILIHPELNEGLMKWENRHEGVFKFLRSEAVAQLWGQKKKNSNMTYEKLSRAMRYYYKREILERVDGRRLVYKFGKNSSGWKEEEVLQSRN
In a few lines:
as §1

For another experiment, the target named is ETV1 (Homo sapiens, UniProt P50549 1-477). In a few lines: as §1
The target of another experiment is T9, ERF (Homo sapiens, UniProt P50548 1-548).
T9 sequence: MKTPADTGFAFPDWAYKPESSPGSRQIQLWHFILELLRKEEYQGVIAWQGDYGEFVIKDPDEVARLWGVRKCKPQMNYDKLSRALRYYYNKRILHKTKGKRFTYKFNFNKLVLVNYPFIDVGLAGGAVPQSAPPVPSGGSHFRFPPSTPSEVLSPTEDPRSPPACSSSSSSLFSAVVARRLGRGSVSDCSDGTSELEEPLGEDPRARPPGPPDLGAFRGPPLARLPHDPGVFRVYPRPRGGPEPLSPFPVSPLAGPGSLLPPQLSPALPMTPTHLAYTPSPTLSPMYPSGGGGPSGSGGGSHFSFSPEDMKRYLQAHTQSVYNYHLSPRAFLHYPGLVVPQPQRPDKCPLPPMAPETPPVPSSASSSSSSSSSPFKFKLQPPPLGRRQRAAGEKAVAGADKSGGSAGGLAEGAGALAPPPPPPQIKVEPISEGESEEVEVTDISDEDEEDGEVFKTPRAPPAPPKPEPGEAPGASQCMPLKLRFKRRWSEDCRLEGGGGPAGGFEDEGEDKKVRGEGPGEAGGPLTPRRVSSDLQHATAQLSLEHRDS
In a few lines: as §1

The target in the next experiment is T10, ETV3L (Homo sapiens, UniProt Q6ZN32 1-361).
T10 sequence: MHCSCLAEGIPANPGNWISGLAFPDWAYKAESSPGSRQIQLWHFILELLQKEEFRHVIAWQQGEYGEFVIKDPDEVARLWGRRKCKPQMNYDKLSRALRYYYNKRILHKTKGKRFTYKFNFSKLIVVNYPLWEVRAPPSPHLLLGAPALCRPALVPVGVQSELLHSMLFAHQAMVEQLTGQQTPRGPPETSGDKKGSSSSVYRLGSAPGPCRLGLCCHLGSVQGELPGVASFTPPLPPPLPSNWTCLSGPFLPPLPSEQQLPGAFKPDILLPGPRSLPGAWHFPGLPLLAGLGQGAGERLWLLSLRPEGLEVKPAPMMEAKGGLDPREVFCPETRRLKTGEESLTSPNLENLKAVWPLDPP
In a few lines:
as §1

A further experiment has as its target T11, ETS2 (Homo sapiens, UniProt P15036 1-469).
T11 sequence: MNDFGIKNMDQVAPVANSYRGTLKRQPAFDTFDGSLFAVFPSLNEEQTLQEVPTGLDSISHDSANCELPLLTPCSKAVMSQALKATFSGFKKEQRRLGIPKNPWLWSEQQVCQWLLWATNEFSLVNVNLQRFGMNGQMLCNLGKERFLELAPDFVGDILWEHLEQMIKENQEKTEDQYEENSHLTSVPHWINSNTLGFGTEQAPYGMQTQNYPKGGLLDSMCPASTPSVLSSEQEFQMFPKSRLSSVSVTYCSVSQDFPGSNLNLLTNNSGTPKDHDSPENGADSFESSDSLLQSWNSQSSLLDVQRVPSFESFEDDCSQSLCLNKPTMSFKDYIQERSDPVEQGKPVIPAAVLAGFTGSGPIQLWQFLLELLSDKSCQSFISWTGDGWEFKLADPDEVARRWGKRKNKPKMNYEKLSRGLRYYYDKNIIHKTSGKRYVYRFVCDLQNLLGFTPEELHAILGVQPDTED
In a few lines: as §1

The target of the next experiment is T12, SPDEF (Homo sapiens, UniProt O95238 1-335).
T12 sequence: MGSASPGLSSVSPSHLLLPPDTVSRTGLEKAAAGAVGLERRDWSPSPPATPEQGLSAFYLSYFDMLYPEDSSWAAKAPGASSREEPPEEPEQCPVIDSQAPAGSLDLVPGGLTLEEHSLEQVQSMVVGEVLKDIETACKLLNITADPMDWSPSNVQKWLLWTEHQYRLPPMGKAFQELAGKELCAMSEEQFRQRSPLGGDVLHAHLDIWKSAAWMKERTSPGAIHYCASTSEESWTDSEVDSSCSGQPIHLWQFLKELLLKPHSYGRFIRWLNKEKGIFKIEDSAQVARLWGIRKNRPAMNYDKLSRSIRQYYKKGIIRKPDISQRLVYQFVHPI
In a few lines:
as §1

A further experiment has as its target T13, ETV3 (Homo sapiens, UniProt P41162-2 1-143).
T13 sequence: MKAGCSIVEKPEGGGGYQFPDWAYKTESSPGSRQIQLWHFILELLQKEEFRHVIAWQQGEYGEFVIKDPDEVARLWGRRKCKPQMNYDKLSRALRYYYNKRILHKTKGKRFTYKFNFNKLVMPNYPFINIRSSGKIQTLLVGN
In a few lines:
as §1

For the next experiment, the target named is ETV6 (Homo sapiens, UniProt P41212 1-452). In a few lines: as §1
Chain of ETV6 (P41212 whole entry): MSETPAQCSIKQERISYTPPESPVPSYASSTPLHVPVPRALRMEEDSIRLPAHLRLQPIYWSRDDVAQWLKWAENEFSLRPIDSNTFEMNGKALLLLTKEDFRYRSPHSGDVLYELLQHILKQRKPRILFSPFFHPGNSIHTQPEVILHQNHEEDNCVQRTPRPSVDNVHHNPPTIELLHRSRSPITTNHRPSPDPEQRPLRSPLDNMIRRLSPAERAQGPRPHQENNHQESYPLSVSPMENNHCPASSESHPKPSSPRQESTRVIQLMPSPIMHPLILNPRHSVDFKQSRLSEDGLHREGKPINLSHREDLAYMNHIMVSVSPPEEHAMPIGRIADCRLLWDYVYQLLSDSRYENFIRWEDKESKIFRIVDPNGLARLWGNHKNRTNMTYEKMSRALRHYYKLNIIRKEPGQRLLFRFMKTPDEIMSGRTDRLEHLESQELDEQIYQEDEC

Chain of ETV1 (P50549 whole entry): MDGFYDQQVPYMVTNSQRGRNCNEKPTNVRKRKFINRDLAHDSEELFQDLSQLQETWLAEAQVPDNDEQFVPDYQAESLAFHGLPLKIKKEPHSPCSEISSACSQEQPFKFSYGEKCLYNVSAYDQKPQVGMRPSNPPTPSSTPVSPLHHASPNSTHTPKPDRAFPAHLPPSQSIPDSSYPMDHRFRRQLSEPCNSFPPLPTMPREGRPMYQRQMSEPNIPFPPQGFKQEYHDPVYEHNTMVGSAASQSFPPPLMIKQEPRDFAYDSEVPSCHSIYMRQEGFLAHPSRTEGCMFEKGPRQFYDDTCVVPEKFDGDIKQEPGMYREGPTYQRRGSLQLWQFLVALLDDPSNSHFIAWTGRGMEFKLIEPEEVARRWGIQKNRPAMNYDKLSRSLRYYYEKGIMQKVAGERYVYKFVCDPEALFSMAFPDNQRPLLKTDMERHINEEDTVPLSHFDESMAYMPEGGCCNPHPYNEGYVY
Chain of ETV5 (P41161 whole entry): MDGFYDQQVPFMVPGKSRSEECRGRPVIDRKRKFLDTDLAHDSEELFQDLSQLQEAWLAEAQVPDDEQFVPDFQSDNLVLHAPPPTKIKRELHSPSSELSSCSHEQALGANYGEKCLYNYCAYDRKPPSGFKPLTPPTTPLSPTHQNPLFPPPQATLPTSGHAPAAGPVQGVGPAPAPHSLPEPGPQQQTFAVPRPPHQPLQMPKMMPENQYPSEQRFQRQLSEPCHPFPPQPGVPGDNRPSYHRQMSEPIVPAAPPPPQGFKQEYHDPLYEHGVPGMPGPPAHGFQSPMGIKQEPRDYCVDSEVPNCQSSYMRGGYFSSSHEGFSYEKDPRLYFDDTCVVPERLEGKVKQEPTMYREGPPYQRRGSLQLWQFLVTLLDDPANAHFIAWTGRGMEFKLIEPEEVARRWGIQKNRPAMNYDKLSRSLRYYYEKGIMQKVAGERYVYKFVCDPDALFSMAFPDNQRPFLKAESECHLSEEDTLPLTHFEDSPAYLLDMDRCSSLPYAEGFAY
Chain of ELF1 (P32519 whole entry): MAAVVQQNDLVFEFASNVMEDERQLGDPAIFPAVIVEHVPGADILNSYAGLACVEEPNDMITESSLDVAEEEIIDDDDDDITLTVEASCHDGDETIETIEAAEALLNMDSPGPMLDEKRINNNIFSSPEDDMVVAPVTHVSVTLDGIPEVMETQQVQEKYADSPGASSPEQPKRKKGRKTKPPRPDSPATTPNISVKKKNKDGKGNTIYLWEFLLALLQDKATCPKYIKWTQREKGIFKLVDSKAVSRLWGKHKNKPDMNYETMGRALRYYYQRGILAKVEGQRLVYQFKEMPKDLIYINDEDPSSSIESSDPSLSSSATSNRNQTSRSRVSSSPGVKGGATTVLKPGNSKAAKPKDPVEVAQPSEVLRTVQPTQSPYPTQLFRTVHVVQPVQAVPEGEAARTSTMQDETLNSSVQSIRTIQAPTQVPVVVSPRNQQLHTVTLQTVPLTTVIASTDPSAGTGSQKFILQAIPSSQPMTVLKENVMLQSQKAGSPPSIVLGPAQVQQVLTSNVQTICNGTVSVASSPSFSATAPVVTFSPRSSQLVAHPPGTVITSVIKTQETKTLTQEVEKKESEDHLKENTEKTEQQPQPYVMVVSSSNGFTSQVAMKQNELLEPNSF
Chain of ELF4 (Q99607 whole entry): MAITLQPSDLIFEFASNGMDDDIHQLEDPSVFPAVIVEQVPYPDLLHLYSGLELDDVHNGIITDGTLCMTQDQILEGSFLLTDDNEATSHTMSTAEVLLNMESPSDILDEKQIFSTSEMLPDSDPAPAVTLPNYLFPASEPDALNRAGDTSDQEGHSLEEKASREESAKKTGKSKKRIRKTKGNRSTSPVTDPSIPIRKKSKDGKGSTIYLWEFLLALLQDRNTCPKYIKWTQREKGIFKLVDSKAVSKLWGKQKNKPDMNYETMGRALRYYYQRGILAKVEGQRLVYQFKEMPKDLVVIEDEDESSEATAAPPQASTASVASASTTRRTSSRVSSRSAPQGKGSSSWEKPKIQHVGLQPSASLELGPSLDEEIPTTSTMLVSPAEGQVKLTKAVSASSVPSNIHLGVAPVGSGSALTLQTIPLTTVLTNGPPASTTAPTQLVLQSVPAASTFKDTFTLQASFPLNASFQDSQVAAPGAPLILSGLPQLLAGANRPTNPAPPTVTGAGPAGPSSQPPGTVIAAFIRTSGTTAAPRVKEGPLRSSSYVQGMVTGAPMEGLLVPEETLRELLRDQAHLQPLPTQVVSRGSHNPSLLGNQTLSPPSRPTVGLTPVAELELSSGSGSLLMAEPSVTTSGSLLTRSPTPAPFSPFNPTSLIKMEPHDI
Chain of SPIB (Q01892 whole entry): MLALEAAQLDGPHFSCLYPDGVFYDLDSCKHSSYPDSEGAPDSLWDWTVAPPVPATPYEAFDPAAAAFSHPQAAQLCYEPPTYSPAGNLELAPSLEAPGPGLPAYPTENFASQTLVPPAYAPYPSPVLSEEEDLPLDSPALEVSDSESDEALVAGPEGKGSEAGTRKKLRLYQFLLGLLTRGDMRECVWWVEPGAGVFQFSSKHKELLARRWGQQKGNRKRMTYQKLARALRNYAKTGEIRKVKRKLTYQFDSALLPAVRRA

As to CAGCCC, the binding signal is 1.16 fold enrichment (6-mer frequency, TF over GST control) with ELK1; 1.06 fold enrichment (6-mer frequency, TF over GST control) in the experiment with GABPA; 1.18 fold enrichment (6-mer frequency, TF over GST control) in the experiment with ERG; 1.09 fold enrichment (6-mer frequency, TF over GST control) with ELF1; 1.16 fold enrichment (6-mer frequency, TF over GST control) with EHF; 1.09 fold enrichment (6-mer frequency, TF over GST control) with SPIB. For the same sequence, the binding signal was 1.13 fold enrichment (6-mer frequency, TF over GST control) with FEV; 1.07 fold enrichment (6-mer frequency, TF over GST control) with ETV5; 1.06 fold enrichment (6-mer frequency, TF over GST control) in the experiment with ELF4; 1.19 fold enrichment (6-mer frequency, TF over GST control) with ELK4; 1.27 fold enrichment (6-mer frequency, TF over GST control) with ETV2; 1.35 fold enrichment (6-mer frequency, TF over GST control) with ELF3. Further, the binding signal was 1.01 fold enrichment (6-mer frequency, TF over GST control) with ETV1; 1.08 fold enrichment (6-mer frequency, TF over GST control) with ERF; 1.07 fold enrichment (6-mer frequency, TF over GST control) with ETV3L; 1.13 fold enrichment (6-mer frequency, TF over GST control) in the experiment with ETS2; 1.02 fold enrichment (6-mer frequency, TF over GST control) with SPDEF; 1.05 fold enrichment (6-mer frequency, TF over GST control) with ETV3. Also, the binding signal with ETV6 was 1.12 fold enrichment (6-mer frequency, TF over GST control).
